GLA inh pH 4.5 = alpha-galactosidase A (human) inhibition, pH 4.5 | P06280 | purified enzyme, 4-MU-alpha-Gal fluorescence, pH 4.5 | activity change, negative = inhibition, % at 105 µM | 230,000 tested, under 10 active
HPGD block = blocks human HPGD enzyme activity | purified HPGD, NADH fluorescence kinetic, PGE2 substrate | Potency, µM, actives largely listed as inhibitors | 150,000 tested, 4.3% active | AID 894; active = well fitted inhibition curve with a large enough effect, not every such curve was filed as active; inconclusive = small, poorly fitted or top-dose-only effect, or another doubt; inactive = no such curve, though single readings can be large or run the other way
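20 nM HPGD preincubated 15 min at room temperature with compound in 50 mM Tris-HCl pH 8, 0.01% Tween 20. Started with 1 mM NAD+ and 30 uM prostaglandin E2; NADH fluorescence (360/450 nm) read 5 times over 30-s intervals, last minus first.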
GLA spleen mod = alpha-galactosidase A (human) modulation. P06280. human spleen homogenate, 4MU-alpha-Gal fluorescence, 40 min. 240,000 tested, 0.008% active. Potency, µM (series often up to 80 µM), usual class: inhibitors. AID 2107
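Human spleen homogenate (1 ug) as enzyme source, 4-methylumbelliferyl-alpha-D-galactopyranoside 1 mM final, citrate/phosphate pH 5.0 with 0.01% Tween-20. Compounds 40 min at 37C, NaOH/glycine stop; fluorescence Ex 365/Em 440, Hill-fit AC50.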
PNC assembly inh = blocks assembly of the perinucleolar compartment; activity change (PNC), negative = inhibition, % at 10 µM; 140,000 tested, 3.1% active; PC3M PTB-GFP, PNC prevalence imaging, 16 h; stronger effect = lower value;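 active = readout at or below -70, meaning at least 70% loss of cells showing the perinucleolar compartment, a nuclear body marking cancer cells; inconclusive = readout between -30 and a set limit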
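Read-out is percentage of cells bearing a perinucleolar compartment, from automated 20x imaging of fixed, Hoechst-stained PC3M PTB-GFP cells. Cells were seeded 4 h, then exposed 16 h to compound (23 nl of library stock) in duplicate plates.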
ALDH1A1 inh = ALDH1A1 (human) enzyme inhibition; 220,000 tested, 7.3% active; P00352; Potency, µM (series often up to 75.3 µM), usual class: inhibitors; Purified ALDH1A1, NADH fluorescence, propionaldehyde substrate; AID 1030; active = well fitted inhibition curve with a large enough effect, not every such curve was filed as active; inconclusive = small, poorly fitted or top-dose-only effect, or another doubt; inactive = no such curve, though single readings can be large or run the other way
12-hLO inh = blocks human 12-lipoxygenase activity. 150,000 tested, 0.12% active. P18054. purified 12-hLO, xylenol orange hydroperoxide absorbance. Potency, µM (highest dose often 57.1 µM), hits mostly inhibitors; note: nearly all actives have a fitted effect of over 55% in size
Target sequence (P18054 whole entry, looked up): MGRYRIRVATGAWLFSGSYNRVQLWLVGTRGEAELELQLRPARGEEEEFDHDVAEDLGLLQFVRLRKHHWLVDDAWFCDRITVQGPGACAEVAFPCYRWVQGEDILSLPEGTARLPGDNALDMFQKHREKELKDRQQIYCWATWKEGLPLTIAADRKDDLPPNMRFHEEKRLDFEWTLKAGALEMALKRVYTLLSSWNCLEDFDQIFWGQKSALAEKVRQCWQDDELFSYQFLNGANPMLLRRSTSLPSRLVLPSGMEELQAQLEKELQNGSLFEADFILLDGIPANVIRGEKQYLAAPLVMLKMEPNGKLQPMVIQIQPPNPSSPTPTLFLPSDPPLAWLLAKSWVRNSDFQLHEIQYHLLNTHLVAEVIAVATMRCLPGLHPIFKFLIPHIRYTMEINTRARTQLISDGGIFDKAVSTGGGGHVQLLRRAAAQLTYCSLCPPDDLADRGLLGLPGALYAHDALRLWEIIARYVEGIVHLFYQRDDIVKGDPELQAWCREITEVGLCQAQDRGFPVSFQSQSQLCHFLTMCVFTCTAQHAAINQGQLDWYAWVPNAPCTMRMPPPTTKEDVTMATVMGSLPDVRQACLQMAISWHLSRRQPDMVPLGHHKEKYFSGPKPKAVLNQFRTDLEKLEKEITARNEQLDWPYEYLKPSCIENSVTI
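Purified human 12hLO (150 nM), preincubated 15 min with compound, then 40 uM arachidonic acid for 30 min, room temperature, Hepes pH 7.0 with 0.01% Triton X-100. Hydroperoxide detected by ferrous iron/xylenol orange; 573/405 nm absorbance ratio gives reaction progress.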
Numbers stand for hits; n = inactive; u = inconclusive; x = no result given; [ ] = dose if it differs, or a comment. The list is not random: actives were taken first. Their share in the collection is about 10%. Unless noted, calls come from the whole dose curve; as a rule, active = well fitted curve in the direction sought with a large enough effect; inconclusive = small, poorly fitted or top-dose-only effect, or another doubt; inactive = no such curve, though single readings can be large; an effect the other way counts as inactive or inconclusive.

SMILES	GLA inh pH 4.5	HPGD block	GLA spleen mod	PNC assembly inh	ALDH1A1 inh	12-hLO inh
CCC(=O)NC(=S)Nc1ccc2oc(-c3ccc(OC)cc3)nc2c1	n	x	n	x	n	x
CCN(CC)C(=O)c1sc(NC(=O)c2ccoc2C)c(C(=O)OC)c1C	n	14µM	n	n	22µM	n
CCC/C=C(\CCC)C(NS(=O)(=O)c1ccc(Cl)cc1)c1ccc(C(=O)OC)cc1 (stereo not given)	n	n	n	x	u	n
Cc1ccc(NC2c3ncccc3C(=O)N2c2ccccc2C)cc1C (stereo not given)	n	16µM	n	n	u	n
CCOC(=O)/C(C#N)=C/c1ccc(SC)cc1	n	x	n	x	18µM	x
Cc1cc(C(=O)NCCC2=CCCCC2)c(C)o1	n	u	n	-80.8	11.2µM	n
CC(=O)NCCCC(=O)NN1C(=S)N(Cc2ccccc2)C(=O)C1CC(=O)Nc1cccc(C)c1 (stereo not given)	n	x	n	x	u	x
Cc1cc(NC(=O)CN2CCOCC2)n(-c2ccccc2)n1	n	x	n	x	x	x
COC(=O)C1=C(C(=O)OC)[C@@H]2N(C)c3ccccc3[C@@]23C[C@@H](C(=O)OC)N(C(=O)c2cc(C)oc2C)C3=N1	n	n	n[17.5 µM]	x	n[13.5 µM]	n[11.4 µM]
COc1ccc(-n2c(SCC(N)=O)nc3nc4c(cc3c2=O)COC(C)(C)C4)cc1	n	n	n	n	3.5µM	n
O=C(CCN1CCCCC1)Nc1ccc2c(c1)C(=O)c1ccc(NC(=O)CCN3CCCCC3)cc1C2=O	n	n	n	x	u	n[0.00818 µM]
CCCCNC(=O)COC(=O)CNC(=O)c1cc(Cl)cc([N+](=O)[O-])c1	n	x	n	x	n	x
CCOC(=O)/C=c1\s/c(=C(\C#N)C(=O)OCC)n(-c2ccccc2)c1=O	x	n	n	n	n	n
CCCN1C(=O)/C(=C2\SC(=S)N(c3c(C)n(C)n(-c4ccccc4)c3=O)C2=O)c2ccccc21	n	x	n	x	x	x
O=C(N/N=C/c1cc(Br)ccc1O)C(=O)Nc1ccccc1OC(F)(F)C(F)F	n	n	n	n	n	u
CCCCC(=O)Nc1ccc(NC(=O)CC)cc1OC	n	n	n	-84	n	n
CC1CCN(C(=O)Cn2cc(C(=O)C3CC3)c3ccccc32)CC1	n	n	n	-103	n	n
CCCCC(=O)Nc1cccc(C(=O)Nc2ccccc2C(=O)O)c1	n	x	n	x	n	x
FC(F)(F)c1ccccc1-c1ccc2ncnc(NC3CC3)c2c1	x	x	n	x	n	x
Cc1c(C(=O)N2CCN(Cc3ccc4c(c3)OCO4)CC2)cccc1[N+](=O)[O-]	n	n	n	n	n	n
COc1ccc(NC(=O)N2CC3(CCN(C(=O)c4ccco4)CC3)C2)cc1	x	n	n	x	15.8µM	n
CCOc1cc(/C=N/NC(=O)C(=O)NCCCOC(C)C)cc(Br)c1O	n	n	n	n	n	n
CC1(C)COC(/C=C/c2cccc([N+](=O)[O-])c2)=N1	n	x	n	x	14µM	x
Cn1c(=O)c2[nH]c(-c3ccccc3Cl)c(O)c2n(C)c1=O	n	n	n	n	n	n
COC(=O)CS(=O)(=O)c1nnc([C@H](Cc2ccccc2)NC(=O)OC(C)(C)C)o1	n	11µM	n	u	8.9µM	n
SMILES	GLA inh pH 4.5	HPGD block	GLA spleen mod	PNC assembly inh	ALDH1A1 inh	12-hLO inh
O=C(/C=C\c1ccc(O)c(O)c1)O[C@@H]1C[C@](O)(C(=O)O)C[C@@H](O)[C@@H]1O	n	n	n	x	n	n
CCCn1c(C)nc2c(NCC3CCCN3CC)nc(C)nc21 (stereo not given)	n	n	n	x	n	n
COC(=O)c1ccc(C(NC(=O)OCc2ccccc2)/C(=C/[C@@H](C)C(=O)Nc2ccc(OC)cc2)c2cccnc2)cc1 (stereo not given in full)	n	n	n	x	n	n
[N-]=[N+]=CC(=O)CCCN1C(=O)c2ccccc2C1=O	n	n	n	n	10µM	n
O=C(OCC(O)CO)c1ccccc1Nc1ccnc2cc(Cl)ccc12 (stereo not given)	n	u	n	x	u	n
O=C(O)c1ccccc1-n1ncc2c1/C(=C/c1ccc(Cl)cc1)CC2	n	x	n	x	22.4µM	x
CCC(=O)Nc1ccc(Oc2ccc3c(c2)C(=O)N(c2ccc(O)cc2)C3=O)cc1	n	n	n	n	u	n
CCC(CC)c1nnc(NC(=O)CN2C(=O)c3ccccc3C2=O)s1	n	x	n	x	n	x
CCC(C)c1ccc(NC(=S)NC2CCN(Cc3ccccc3)CC2)cc1 (stereo not given)	n	n	n	u	7.08µM	u
COc1cccc(C(=O)CN(C(=O)c2ccc(Cl)cc2Cl)N2C(=O)c3ccccc3C2=O)c1	n	n	n	n	16µM	n
O=C(NCc1nc2ccccc2[nH]1)c1ccco1	n	n	n	-98	n	n
Cc1nnc(-c2cnn(-c3ccccc3)c2N)n1Cc1cccc(C(F)(F)F)c1	n	12.6µM	n	n	u	n
O=C(COC(=O)CCCN1C(=O)c2ccccc2C1=O)Nc1ncc(Cl)cc1Cl	n	n	n	-100	n	n
Cc1ccccc1-c1cc(Nc2ccccc2)ncn1	x	x	n	x	u	x
O=c1[nH]ccc2c(S(=O)(=O)N3CCCNCC3)cccc12	n	u	n	x	u	n[0.00818 µM]
Cc1ccc(S(=O)(=O)c2ccc(Oc3cccc(C)c3)cc2)cc1	n	n	n	n	n	n
CCCCCCCCN[C@@H](C)[C@H](O)c1ccc(SC(C)C)cc1	n	n	n	x	n	n
N#Cc1c(NC(=O)C2CCCO2)sc2c1CCCCCC2 (stereo not given)	n	u	n	n	14µM	n
CCn1c(CNc2ccc(C)cc2)nnc1SCC(N)=O	n	n	n	n	n	n
Cc1ccc(S(=O)(=O)NNC(=O)c2sc(=S)n(C)c2C)cc1	n	n	n	u	u	n
Cc1ccc(C2CC(c3ccccc3)=NN2C(=S)Nc2ccccc2)o1 (stereo not given)	n	18µM	n	-88	2µM	u
COc1cccc(C(=O)/C=C/c2ccc(OCC#N)c(OC)c2)c1	n	n	n	n	8.9µM	n
Cc1ccc(S(=O)(=O)NCCOCCNS(=O)(=O)c2ccc(C)cc2)cc1	n	n	n	n	13µM	n
COc1ccc(Cc2nnc(SCC(=O)c3ccc(OC)cc3)o2)cc1	n	n	n	n	u	n
O=C1CC(NCCC2=CCCCC2)C(=O)N1c1cccc(Cl)c1Cl (stereo not given)	n	n	n	n	5.62µM	n
O=C(COC(=O)Cc1cn2ccsc2n1)Nc1nc2ccccc2s1	n	n	n	-100	n	n
CC1(OC(=O)c2ccco2)C(=O)C2=COC(C3CC3)=CC2=C(Br)C1=O (stereo not given)	n	n	n	x	n	n
O=C(Nc1cc(S(=O)(=O)N2CCOCC2)ccc1N1CCOCC1)c1cc2c(s1)CCC2	n	x	n	x	x	x
COC(=O)c1ccccc1NC(=O)c1cnn2cccnc12	n	x	n	x	n	x
